The results in this text go back to PubChem BioAssay (NCATS).

For test [1], the system named is HIV-1 nucleocapsid protein NCp7 (binding to TG oligonucleotide). The test can be described thus: HIV Nucleocapsid (AID 346).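 Also: potency is read from the fitted curve at half-maximal effect; potency is for inhibitors that block NC binding and lower polarization.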 As to conditions: HIV-1 NC / fluorescein-TGTGTGTG probe, fluorescence polarization. The procedure, abridged:
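HIV-1 NC (100 nM) binding to fluorescein-labelled ssDNA TG4xF (10 nM) in Hepes pH 7.5, 250mM NaCl, 1uM ZnCl2, TCEP and 2-mercaptoethanol; compounds pin-transferred, 1 hr room temperature, fluorescence polarization read on CCD imager.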
On the technique in general: Polarisation of emitted light reports the rotation of a fluorescent probe.

Test [2] concerns the target Lysosomal acid glucosylceramidase (Homo sapiens) (UniProt P04062). The test can be described thus: Glucocerebrosidase-p2 (AID 348; in the data active = potency below about 10 µM; also: potency is read from the fitted curve at half-maximal effect). The note with it: purified GBA, blue fluorogenic substrate, 40 min. Summed up:
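Normal human glucocerebrosidase (0.2 nM) with blue fluorogenic substrate (80 uM final) in citrate/phosphate pH 5.9 with 10mM sodium taurocholate, 0.01% tween-20; 40 min RT, NaOH/glycine stop; fluorescence Ex 365/Em 440; AC50 from a titration from 0.6 nM upwards.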

Test [3] can be described thus: AP1 Signaling Pathway (AID 357; active = well fitted curve in either direction with a large enough effect, not every such curve was filed as active;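 also: ME-180 reporter cells stimulated with EGF at its EC50 level; % is scaled to controls: 0 for no effect and ±100 for the full control effect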). As to conditions: ME-180 AP-1-bla reporter, EGF-induced, beta-lactamase ratio, 5 h; at 7.69 µM (top of the series) unless noted. The procedure, abridged: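 Titration-series screen for positive or negative modulators of EC50 EGF-induced signaling in ME-180 cells carrying an AP-1-driven beta-lactamase reporter. After 5 hours at 37 degrees Celsius, CCF4 460nm/530nm emission ratio gave %Activity; AC50 values derived.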

Test [4] addresses Cytochrome P450 1A2 (Homo sapiens) (UniProt P05177). The test can be described thus: p450-cyp1a2 (AID 410; calls by dose curve;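 also: -100% = full effect of reference inhibitor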). As to conditions: recombinant CYP1A2, luciferin-ME demethylation, luminescence; series mostly up to 11.4 µM. Summed up: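 Luminescent demethylation readout: Luciferin-ME (100uM, equal to Km) turned over by 20nM CYP1A2 for 60 min at room temperature after NADPH regeneration addition, following 10 min compound preincubation. Normalization used 57 uM furafylline as full inhibition.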

Test [5] can be described thus: NFAT Signaling Pathway (AID 444; active = well fitted curve in either direction with a large enough effect, not every such curve was filed as active;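 also: carbachol stimulus at about its EC50 of 1 µM final; % is scaled to controls: 0 for no effect and ±100 for the full control effect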). As to conditions: Jurkat NFAT-bla M1, carbachol, beta-lactamase ratio, 5 h; at 7.69 µM (top of the series) unless noted. Summed up:
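Read-out: CCF4 FRET ratio (460 nm/530 nm) after 1 h RT dye loading, used for %activity and AC50 from titration series. Cells: Jurkat NFAT-β-lactamase/M1 line, treated with compound plus 1 uM carbachol for 5 h, 37 °C.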

Test [6] is described as follows: Stat Signaling Pathway (AID 446; active = well fitted curve in either direction with a large enough effect, not every such curve was filed as active;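 also: ME-180 cervical cancer cells given 40 pM IL-6 alongside compound; SIE-controlled beta-lactamase reporter measured as 460/530 nm FRET emission ratio; % is scaled to controls: 0 for no effect and ±100 for the full control effect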). As to conditions: ME-180 (cervical carcinoma) SIE beta-lactamase reporter, IL-6 stimulated, 5 h; at 7.69 µM (top of the series) unless noted. The procedure, abridged: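 FRET read-out (405 nm excitation, 460/530 nm emission) of a beta-lactamase reporter under a STAT-inducible element in ME-180 cervical carcinoma cells. Cells with compound receive 40 pM IL-6 for 5 h. Values are normalised to AC90 stimulation and AC90 JAK-inhibitor controls.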

The target of test [7] is Glucocorticoid receptor (Homo sapiens) (UniProt P04150). Nature of the test: GR-GFP Redistribution (AID 450;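 active = compounds whose dose series gives a full or clear partial fitted curve of increased nuclear translocation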; also: potency is read from the fitted curve at half-maximal effect). As to conditions: U2OS GR-GFP nuclear translocation, laser cytometry, 2 h.
Chain of Glucocorticoid receptor (Homo sapiens) (P04150 whole entry, looked up): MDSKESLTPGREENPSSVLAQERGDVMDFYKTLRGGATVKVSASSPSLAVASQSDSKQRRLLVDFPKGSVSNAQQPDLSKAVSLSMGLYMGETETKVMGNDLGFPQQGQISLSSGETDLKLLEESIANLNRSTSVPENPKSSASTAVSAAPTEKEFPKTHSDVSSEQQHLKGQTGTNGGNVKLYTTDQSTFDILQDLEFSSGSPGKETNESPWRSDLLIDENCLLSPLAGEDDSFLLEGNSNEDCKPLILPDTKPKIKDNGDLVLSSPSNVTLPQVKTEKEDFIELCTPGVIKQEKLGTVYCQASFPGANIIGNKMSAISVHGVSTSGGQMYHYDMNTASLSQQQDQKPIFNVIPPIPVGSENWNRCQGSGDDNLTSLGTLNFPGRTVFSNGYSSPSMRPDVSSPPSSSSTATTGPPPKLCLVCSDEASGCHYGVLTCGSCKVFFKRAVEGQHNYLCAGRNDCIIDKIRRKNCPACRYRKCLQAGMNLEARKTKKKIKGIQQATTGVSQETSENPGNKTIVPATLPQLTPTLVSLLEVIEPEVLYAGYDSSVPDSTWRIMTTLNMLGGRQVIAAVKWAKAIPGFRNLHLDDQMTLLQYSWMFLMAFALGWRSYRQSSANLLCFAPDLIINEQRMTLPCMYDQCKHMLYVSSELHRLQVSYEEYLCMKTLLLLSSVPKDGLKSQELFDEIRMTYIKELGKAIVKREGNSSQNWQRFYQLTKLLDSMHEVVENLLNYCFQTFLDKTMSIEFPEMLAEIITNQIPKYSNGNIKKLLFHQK
Test [8] has the same target. The test can be described thus: GR-EFC Redistribution (AID 451; calls by dose curve; also: potency is read from the fitted curve at half-maximal effect). The note with it: CHO-K1 GR-EFC translocation, beta-gal luminescence, 2 h. The procedure, abridged:
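Translocation of GR-ED fusion to nuclear EA restores b-gal, read by luminescence after 1 h room-temperature detection. Engineered CHO-K1 biosensor cells, 1,000/well, exposed 2 h at 37 C to titrations up to 46 uM final.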

Test [9] concerns the target Mitogen-activated protein kinase 10 (Mus musculus) (UniProt Q61831). Nature of the test: JNK3 AlphaScreen Assay (AID 530; active = well fitted curve in either direction with a large enough effect, not every such curve was filed as active;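 also: kinase came from lysate of stimulated human HepG2 cells; signal reports phosphorylation of biotinylated GST-cJun 1-79 at Ser73 with 10 µM ATP; % is scaled to controls: 0 for no effect and ±100 for the full control effect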). As to conditions: JNK3 lysate, c-Jun phosphorylation; series mostly up to 57.1 µM. Summed up: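 qHTS titrations with 15 min compound pre-incubation before adding ATP (10 uM final). Read-out: AlphaScreen of Ser73-phosphorylated biotin-GST-cJun using HepG2 lysate JNK3 activated by IL-1β and TNFα.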
In general terms: In Alpha technology, singlet oxygen from a donor bead excites a nearby acceptor bead.

For test [10], the target named is 3',5'-cyclic-AMP phosphodiesterase 4B (Homo sapiens) (UniProt Q07343). Nature of the test: qHTS Assay for Inhibitors of PDE-IV (AID 607; active = well fitted activation curve with a large enough effect in the main read-out, with a control signal flat, not every such curve was filed as active; also: % of control where 0% means no effect). As to conditions: HEK293 ACTOne CNG channel cells, membrane potential fluorescence; series mostly up to 22.9 µM. Summed up:
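Cell-based read-out of cAMP via a modified cyclic nucleotide-gated channel and membrane potential dye (535/590 nm) in HEK293 cells expressing PDE4 endogenously. Compounds tested up to 22.9 uM final; 100 uM RO 20-1724 reference.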
On the technique in general: Quantitative high-throughput screening tests each substance at several concentrations.

Each structure is given as a SMILES string. Unmarked numbers belong to inactive results. Inconclusive results are not listed. Calls of active or inactive are those of the source. Unless noted, no rule for the calls is given here.

Chain of 3',5'-cyclic-AMP phosphodiesterase 4B (Homo sapiens) (Q07343 whole entry, looked up): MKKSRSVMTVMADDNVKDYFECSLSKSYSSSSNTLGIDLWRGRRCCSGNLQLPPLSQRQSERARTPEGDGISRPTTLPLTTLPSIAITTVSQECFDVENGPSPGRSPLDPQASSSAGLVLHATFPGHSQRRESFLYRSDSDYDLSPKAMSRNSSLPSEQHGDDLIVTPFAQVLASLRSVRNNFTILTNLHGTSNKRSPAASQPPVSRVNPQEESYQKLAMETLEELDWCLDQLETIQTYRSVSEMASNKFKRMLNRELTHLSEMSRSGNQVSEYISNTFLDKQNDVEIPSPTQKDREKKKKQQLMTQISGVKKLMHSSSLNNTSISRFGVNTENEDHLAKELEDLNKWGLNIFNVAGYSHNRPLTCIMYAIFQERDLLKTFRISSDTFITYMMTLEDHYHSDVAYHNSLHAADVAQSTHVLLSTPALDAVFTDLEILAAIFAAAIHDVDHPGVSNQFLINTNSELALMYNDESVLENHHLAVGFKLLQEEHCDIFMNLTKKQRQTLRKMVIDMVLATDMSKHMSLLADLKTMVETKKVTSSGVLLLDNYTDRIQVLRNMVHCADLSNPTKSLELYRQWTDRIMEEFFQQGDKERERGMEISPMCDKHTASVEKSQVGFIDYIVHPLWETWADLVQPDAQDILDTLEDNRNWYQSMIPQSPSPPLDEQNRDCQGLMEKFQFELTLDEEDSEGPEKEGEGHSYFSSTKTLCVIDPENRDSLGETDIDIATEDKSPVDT
Chain of Cytochrome P450 1A2 (Homo sapiens) (P05177 whole entry, looked up): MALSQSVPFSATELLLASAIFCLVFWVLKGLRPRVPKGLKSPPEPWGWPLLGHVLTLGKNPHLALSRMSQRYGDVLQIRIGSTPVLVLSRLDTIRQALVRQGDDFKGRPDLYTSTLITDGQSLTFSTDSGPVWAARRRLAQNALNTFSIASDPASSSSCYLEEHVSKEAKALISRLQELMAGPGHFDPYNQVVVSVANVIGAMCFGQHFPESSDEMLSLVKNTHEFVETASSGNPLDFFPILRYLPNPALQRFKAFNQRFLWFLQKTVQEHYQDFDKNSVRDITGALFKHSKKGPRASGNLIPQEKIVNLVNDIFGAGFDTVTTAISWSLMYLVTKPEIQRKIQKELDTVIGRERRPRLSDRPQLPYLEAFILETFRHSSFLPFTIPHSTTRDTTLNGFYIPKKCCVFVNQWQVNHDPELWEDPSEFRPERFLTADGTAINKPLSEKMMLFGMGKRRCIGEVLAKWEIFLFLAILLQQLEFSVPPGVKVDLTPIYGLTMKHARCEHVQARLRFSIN
Chain of Lysosomal acid glucosylceramidase (Homo sapiens) (P04062 whole entry, looked up): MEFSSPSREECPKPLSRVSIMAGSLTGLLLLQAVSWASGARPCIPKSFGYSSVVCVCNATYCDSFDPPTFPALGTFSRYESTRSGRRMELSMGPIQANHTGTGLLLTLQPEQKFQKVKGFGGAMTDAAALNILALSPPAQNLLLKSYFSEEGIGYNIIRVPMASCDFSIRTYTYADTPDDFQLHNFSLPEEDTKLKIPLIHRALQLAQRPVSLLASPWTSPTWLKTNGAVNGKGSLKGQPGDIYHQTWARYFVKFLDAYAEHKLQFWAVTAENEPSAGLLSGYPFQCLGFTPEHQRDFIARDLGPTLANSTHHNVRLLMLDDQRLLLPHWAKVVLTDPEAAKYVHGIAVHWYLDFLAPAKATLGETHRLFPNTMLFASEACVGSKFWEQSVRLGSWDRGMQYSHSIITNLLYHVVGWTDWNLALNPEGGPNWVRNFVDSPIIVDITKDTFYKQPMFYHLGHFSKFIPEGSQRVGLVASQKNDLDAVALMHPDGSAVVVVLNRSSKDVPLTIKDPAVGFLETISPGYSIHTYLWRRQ

Consider `N#Cc1ccc(CN2CC[C@@]3(CCCN(C(=O)c4cccc(F)c4)C3)C2)cc1`, for which the Potency in test [1] is over 20 µM. For `COc1ccc(-c2nc3cnc(OC)nc3n(C3CC3)c2=O)cc1`, the Potency in test [1] is over 20 µM. In the case of `CN(C)c1ncc2ncc(=O)n(CCc3ccccc3)c2n1`, the Potency in [1] is over 20 µM.

Consider `Cc1nc2cnc(N3CCOCC3)nc2n(Cc2ccc(F)cc2)c1=O`, for which, in [1], the Potency is over 20 µM. As to `O=c1c(-c2ccccc2)nc2cnc(Oc3ccccc3)nc2n1Cc1cccs1`, the Potency in test [1] is over 20 µM. `CS(=O)(=O)N1CCC2(CC1)CN(C(=O)Nc1cccc(F)c1)C2`: the Potency in [1] was over 20 µM.

`COc1cccc(Cn2c(=O)c(-c3cn(C)c4ccccc34)nc3cnc(OC)nc32)c1`: the Potency in [1] is over 20 µM. Regarding `COC(=O)N1CCC2(CC1)CCN(c1ccccn1)CC2`, the Potency in [1] is over 20 µM. With `N#Cc1cccc(NC(=O)N2CCCC3(CCN(C(=O)c4cnccn4)CC3)C2)c1`, the Potency in test [1] was over 20 µM.

With `COC(=O)N1CCC2(CC1)CCN(c1ncccn1)CC2`, in [1], the Potency was over 20 µM.

With `COc1ccc(NC(=O)N2CC[C@@]3(CCCN(C(=O)c4cc(C(F)(F)F)cc(C(F)(F)F)c4)C3)C2)cc1`, in test [1], the Potency was over 20 µM. On to `COc1cccc(Cn2c(=O)c(CCc3ccccc3)nc3cnc(N4CCN(C)CC4)nc32)c1`, for which the Potency in test [1] was over 4 µM. Turning to `O=C(Oc1ccccc1)N1CCC[C@@]2(CCN(c3ccncc3)C2)C1`, the Potency in test [1] is over 20 µM.

Take `O=c1cnc2cnc(N3CCNCC3)nc2n1Cc1cccs1`: in test [1], the Potency was over 20 µM.

With `COc1ccc(C(=O)N2CCC3(CCCN(Cc4ccncc4)C3)CC2)cc1`, the Potency in [1] is over 20 µM.

As to `COc1ccc(-n2c(=O)c(C)nc3cnc(N(C)C)nc32)cc1`, the Potency in [1] is over 20 µM. As for `COc1ccccc1CNc1ncncc1-c1ccc(N(C)C)cc1`, the Potency in test [1] was over 20 µM. On to `COc1ccc(-c2nc3cnc(N4CCN(C)CC4)nc3n(CCc3ccccc3)c2=O)cc1`, for which the Potency in test [1] was over 20 µM. The same measure, in the same setting: the same measure for `COc1ccc(C(=O)N2CCC3(CCN(Cc4nccs4)CC3)CC2)cc1`: over 20 µM; for `COc1ccc(-n2c(=O)c(-c3ccc(Cl)cc3)nc3cnc(N4CCOCC4)nc32)cc1`: over 20 µM; for `COc1ccc(NC(=O)N2CCCC3(CCN(C(=O)c4c(C)noc4C)CC3)C2)cc1`: over 20 µM. Consider `COc1ncc2nc(-c3ccc(Cl)cc3)c(=O)n(Cc3cccs3)c2n1`, for which the Potency in test [1] was over 20 µM.

As for `O=C(c1cnccn1)N1CCC2(CCCN(c3cccc(-c4ccccc4)c3)C2)CC1`, the Potency in test [1] was over 20 µM. In the case of `O=C(Oc1ccccc1)N1CCC2(CCCN(c3ccccc3)C2)CC1`, in [1], the Potency was over 20 µM. Turning to `COc1ccccc1-c1nccc(NCc2cccc(C)c2)n1`, the Potency in [1] is over 20 µM.

On to `Cn1c(=O)c(-c2cc(F)cc(F)c2)nc2cnc(N3CCOCC3)nc21`, for which the Potency in test [1] was over 20 µM. In the case of `CCNc1ncc2ncc(=O)n(Cc3cccc(OC)c3)c2n1`, the Potency in test [1] was over 20 µM. Turning to `COc1ccc2[nH]cc(CCNc3nc(-c4ccccc4CN(C)C)nc4ccccc34)c2c1`, in test [1], the Potency is over 20 µM. Consider `CC(C)CN1CCCC2(CCN(S(=O)(=O)c3ccccc3)CC2)C1`, for which the Potency in test [1] is over 20 µM.

For the compound `O=C(c1csnn1)N1CCC[C@@]2(CCN(Cc3nccs3)C2)C1`, in [1], the Potency is over 20 µM.

Turning to `Oc1ccc([C@H](O)[C@@H]2CCCCN2)cc1O`, the Potency was over 11.4 µM in [2], over 46 µM in [7] and over 9.22 µM in test [8]. For the same compound, the activity change, negative = inhibition in test [3] was -22.3%; in [5], 5.42%; in [9] it was 1.46% [at 11.4 µM]. Also, the Potency result in test [4] is “inactive”. Moreover, in [6], the activity, negative = inhibition was 8.8%. The result in [10] was inactive. Consider `N[C@@H](CP(=O)(O)O)C(=O)O`, for which the Potency in test [2] is over 11.4 µM; in test [7], over 46 µM; in [8], over 9.22 µM. Besides, the activity change, negative = inhibition in test [3] is 0.329%; in test [5] it was 2.91%; in test [9], 5.7% [at 11.4 µM]. The Potency entry in test [4] is “inactive”. In addition, in test [6], the activity, negative = inhibition was 2.68%. Moreover, the compound was called inactive in test [10].
